E coli Lon inh = E. coli protease La inhibition; P0A9M0; purified E. coli Lon protease, fluorescence polarization; inhibition, % at 7.94 µM; 360,000 tested, 0.42% active; in the data active = inhibition above about 13%, passing the limit was not always enough;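 also: 0% = enzyme with probe and DMSO and 100% = no enzyme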
Target sequence (P0A9M0 whole entry, looked up): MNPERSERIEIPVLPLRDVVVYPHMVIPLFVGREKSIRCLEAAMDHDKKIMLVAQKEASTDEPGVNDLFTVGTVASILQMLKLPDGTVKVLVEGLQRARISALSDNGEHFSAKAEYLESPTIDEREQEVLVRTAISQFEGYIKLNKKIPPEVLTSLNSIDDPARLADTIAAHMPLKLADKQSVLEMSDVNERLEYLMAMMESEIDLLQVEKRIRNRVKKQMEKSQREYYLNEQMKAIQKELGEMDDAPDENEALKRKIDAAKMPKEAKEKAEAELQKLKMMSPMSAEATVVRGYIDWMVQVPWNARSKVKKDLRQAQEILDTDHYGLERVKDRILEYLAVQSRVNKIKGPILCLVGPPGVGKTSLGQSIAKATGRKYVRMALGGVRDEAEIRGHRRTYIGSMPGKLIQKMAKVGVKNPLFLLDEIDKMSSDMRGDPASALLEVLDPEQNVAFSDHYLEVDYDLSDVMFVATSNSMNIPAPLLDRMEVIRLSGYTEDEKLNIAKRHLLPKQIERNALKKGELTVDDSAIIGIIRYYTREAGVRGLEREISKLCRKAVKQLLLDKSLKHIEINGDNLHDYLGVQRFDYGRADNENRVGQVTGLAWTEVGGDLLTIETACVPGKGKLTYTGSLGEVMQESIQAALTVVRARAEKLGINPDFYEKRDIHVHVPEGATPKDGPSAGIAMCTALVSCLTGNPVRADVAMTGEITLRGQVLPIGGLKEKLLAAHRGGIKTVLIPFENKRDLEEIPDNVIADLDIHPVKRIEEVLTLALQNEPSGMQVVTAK
GLD-1 RNA inh = GLD-1-TGE RNA interaction inhibition (C. elegans); purified GLD-1 + fluorescein TGE RNA, fluorescence polarization; Q17339; inhibition, % at 5.96 µM; 320,000 tested, 0.44% active;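 active = percent inhibition above a per-plate cutoff, the plate mean of test compounds plus 3 SD, cut at about 30% in these data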;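 also: 0% = DMSO wells with GLD-1 and probe and 100% = wells lacking GLD-1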
EBV gp42 block = inhibitors of Epstein-Barr virus glycoprotein 42; 220,000 tested, 0.42% active; Fluorescence polarization binding assay, mP read-out; Q1HVG2; inhibition, % (tested at 21.74 µM); in the data active = inhibition above about 50%
MEX-5 binding = C. elegans MEX-5 TCR-2 RNA binding activity. MEX-5/FITC-TCR2 RNA binding, fluorescence polarization; active compounds read low. Q9XUB2. 300,000 tested, 0.38% active. activity score (negative = inhibition of binding), % at 10 µM;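 active = inhibition past about -25% in most replicates, and total fluorescence under double the plate's negative control median, limit read from the data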;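 also: 0% = DMSO and -100% = 5 µM competing unlabeled TCR2 RNA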
Bcl-xL primary = blocks human Bcl-xL binding to Bim BH3 peptide | GST-Bcl-xL / FITC-Bim BH3 peptide fluorescence polarization | inhibition, % at 10.9 µM | 320,000 tested, 0.7% active | AID 2129;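 active = inhibition above the mean of all tested compounds plus 3 SD, cutoff set per campaign, cut at about 30% in these data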;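 also: 0% = DMSO wells and 100% = unlabeled Bim-BH3 peptide competitor; inhibitors lower millipolarization by displacing the labeled peptide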
eLon confirm = E. coli Lon inhibition confirmation; shares compounds with E coli Lon inh; purified E. coli Lon, fluorescence polarization; inhibition, % at 7.94 µM; 1,400 tested, 31% active; AID 602230; in the data active = inhibition above about 16%;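 also: 0% = enzyme with probe and DMSO and 100% = no enzyme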
Active calls of the source: *; / = no result shown; + = active, no number; ! = repeats disagree. A selection: hits, their analogues and other compounds. The true share with any hit is near 1.3%.

SMILES	E coli Lon inh	GLD-1 RNA inh	EBV gp42 block	MEX-5 binding	Bcl-xL primary	eLon confirm
Oc1cc(CNCc2ccccc2)c(O)cc1CNCc1ccccc1	51.9*	/	/	/	/	12.1
COc1cccc2c1C(=O)c1c(O)c3c(c(O)c1C2=O)CC(O)(C(=O)CO)CC3OC1CC(N(C)C)C(O)C(C)O1 (stereo unspecified)	+	/	/	/	/	+
O=S(=O)(c1ccc(F)cc1)N1CN(Cc2ccco2)c2nc3ccccc3nc21	44.0*	19.9	10.6	1.0	28.1	-37.4
Clc1cccc(NCc2cn3cccnc3n2)c1	17.2*	1.8	-8.7	-0.7	9.5	-3.3
O=C1C=CC(=O)c2c(O)c(N3CCN(CCO)CC3)c(Cl)c(O)c21	171.6*	/	/	/	/	96.0*
COC(=O)CCCC1=CC2=C(c3ccccc3)C(=O)C(C)(OC(=O)C3CCCC3)C(=O)C2=CN1CCN1CCOCC1 (stereo unspecified)	84.1*	90.1*	-8.6	-5.6	119.9*	23.9*
COC1=CC(=NCl)C=CC1=NCl	44.6*	/	/	/	/	39.3*
O=C(NCc1ccccc1CN1CCCC1)c1cc2cc(Cl)ccc2o1	-7.3	4.4	/	/	-0.5	/
CC(=O)N1CCN(C(=O)c2ccc(NS(=O)(=O)c3ccc4[nH]c(=O)[nH]c4c3)cc2)CC1	-12.1	-0.6	/	-0.5	-0.5	/
COc1cc(-c2onc3ccc(Br)cc23)cc(OC)c1OC	-2.3	-5.3	8.7	2.0	4.8	/
CN(C)CCNc1ccc2ncn3c4ccc(O)cc4c(=O)c1c23	+	/	/	/	/	+
CC(=O)NC(c1ccccc1)c1nc(-c2cccc(CO)c2)cs1 (stereo unspecified)	-7.9	/	/	/	/	/
O=C(c1ccccc1)c1c2c(cc3sc4ccccc4[n+]13)-c1cccc3cccc-2c13	+	54.7*	32.3	/	95.0*	+
COc1ccc(Cl)cc1N(CC(=O)Nc1ccccc1C(=O)N1CCCC1)S(C)(=O)=O	17.6*	-2.4	/	-2.1	3.1	-5.7
O=C(C1CC(=O)N(c2ccc3c(c2)OCCO3)C1)N1CCCC(C(F)(F)F)C1 (stereo unspecified)	-0.3	-0.2	/	-2.8	-4.4	/
CC(O)(Cc1cccnc1)c1cccs1 (stereo unspecified)	-3.1	/	/	/	/	/
CCC(=O)NC(c1cccs1)c1ccc2cccnc2c1O (stereo unspecified)	21.2*	-7.3	-3.5	-2.6	4.7	1.1
CC(=O)N1CCc2c(sc(NC(=O)C3CCCN3S(=O)(=O)c3cccs3)c2C(N)=O)C1 (stereo unspecified)	40.5*	115.5*	/	-35.4*	67.1*	13.9
O=C1CCCC/C1=C\Nc1ccc(C(=O)O)c(O)c1	44.0*	3.1	-9.4	-9.2	10.1	3.1
CC(C)c1cccc(C(C)C)c1OCCCCCN1CCOCC1	-7.3	1.5	/	4.1	7.7	/
CC(=O)Nc1nnc(SCc2ccc(F)cc2)s1	-7.0	-1.3	-3.3	3.4	6.4	/
Cc1ccc(-c2nnc(N3CCN(C(=O)Cn4c(=O)n(C)c5ccccc54)CC3)c3ccccc23)cc1	23.9*	-0.5	-5.5	0.5	4.5	1.9
O=C(c1ccco1)N1CCN(CCCCOc2cccc3ccccc23)CC1	12.2	1.0	-9.7	-0.8	4.6	/
O=C(/C=C/c1ccc(OC(F)F)cc1)OCC(=O)N1CCc2ccccc21	17.1*	0.2	/	-1.2	-12.2	2.2
CCN(CC)c1ccc(C=Nc2cccnc2Cl)c(O)c1	16.2*	28.0	/	-3.8	43.6*	-1.3
SMILES	E coli Lon inh	GLD-1 RNA inh	EBV gp42 block	MEX-5 binding	Bcl-xL primary	eLon confirm
CC(N=Cc1cc([N+](=O)[O-])ccc1O)c1ccccc1 (stereo unspecified)	-0.6	-1.9	-16.5	0.8	6.1	/
COc1ccc(NC(=O)CSc2nnc(-c3cc(C)[nH]n3)n2N)cc1	-2.0	0.8	/	-1.2	-0.5	/
Cc1cscc1-c1nc(NCC2CC2)nc2ccsc12	-1.4	/	/	/	/	/
Cc1nn(-c2cc(C(F)(F)F)ccc2Cl)c2nc(C(Cl)(Cl)Cl)[nH]c(=O)c12	-1.4	5.8	-0.4	0.1	10.8	/
Cc1ccc(S(=O)(=O)N2CN(Cc3ccco3)c3nc4ccccc4nc32)cc1C	15.4*	11.3	-11.0	7.0	10.4	-6.6
CCN1C(=O)c2ccccc2S(=O)c2ccc(C(=O)N3CCCCCC3)cc21 (stereo unspecified)	44.8*	-7.1	-6.7	3.4	-1.2	-52.5
CCn1c([N+](=O)[O-])nc2c1c(=O)[nH]c(=O)n2C	-5.5	/	-4.1	-0.6	/	/
Cc1cc(C)n2c(=O)[nH]nc2c1	0.2	/	/	/	/	/
COc1ccc(CN2CCNC(=O)C2CC(=O)NCc2csc(C)n2)c(F)c1 (stereo unspecified)	18.6*	14.2	/	-1.2	17.6	4.4
Cc1ccc(OCC(=O)N/N=C2\CC(=O)CC(C)(C)C2)c(Br)c1	15.2*	/	/	3.1	/	-7.5
N#CC(C(=O)NC1CC1)c1nc2ccccc2nc1N1CCCC1 (stereo unspecified)	-5.5	2.2	25.8	-7.8	17.9	/
COC(=O)/C(=C1/Oc2ccc(C)cc2S1)C(F)(F)F	-0.5	-2.5	1.4	1.1	2.5	/
C=CC[C@H](CC(=O)N(CCO)Cc1ccccc1)C(=O)N[C@H](COC(=O)[C@@H](CC=C)CC(=O)OC(C)(C)C)c1ccccc1	20.0*	2.3	/	/	/	10.8
COC(=O)C1=C(C)N(Cc2ccccc2)C(=NCc2ccc(OC)cc2)N[C@H]1c1ccccc1	-11.3	-7.3	/	/	/	/
CCCCN(C(=O)NC(=O)Nc1ccccc1OC)S(C)(=O)=O	19.8*	-10.5	-12.3	1.8	2.0	5.4
CC1(C)OC(=O)C2=C(C[C@@H](CCOCc3ccccc3)O[C@@H]2c2ccc(F)cc2)O1	-4.8	/	/	/	/	/
CCc1ccc(C(=O)C(C)OC(=O)c2nc3nc(C)cc(C)n3n2)cc1 (stereo unspecified)	2.8	4.8	/	1.0	-6.1	/
CCOc1ccc(-c2nc(C#N)c(NCc3ccco3)o2)cc1	3.9	13.9	-2.9	1.6	12.0	/
CCOC(=O)CNC(=O)CSc1nc(Cc2ccccc2)nc2ccccc12	-0.5	6.9	/	-0.1	4.1	/
O=C(CC12CC3CC(CC(Br)(C3)C1)C2)Nc1cccc(S(=O)(=O)NC2=NCCC2)c1	16.1*	-2.7	5.9	0.8	-4.3	2.2
O=S(=O)(c1ccc2c(c1)OCCO2)N1CCC(n2nnc3cc(F)ccc32)CC1	-1.6	4.6	-8.5	-0.4	5.5	/
Cc1ccc(NC(=O)CN2C(=O)NC3(CCCCCCC3)C2=O)cc1C	-8.2	1.0	/	/	-2.5	/
COc1ccc(CN2CCOCCOCCN(Cc3ccc(OC)cc3)CCOCCOCC2)cc1	-7.4	4.4	-7.5	4.1	4.0	/
O=C(O)CC(NNC(=O)c1ccccc1)C(=O)Nc1cccc([N+](=O)[O-])c1 (stereo unspecified)	16.3*	4.1	-16.4	-2.5	-1.6	12.0
CC(C)c1ccc(C2C3CSCC=C3C(C#N)=C(N)C2(C#N)C#N)cc1 (stereo unspecified)	/	3.7	-27.2	2.6	0.0	/
O=C(CCN1C(=O)S/C(=C\c2ccccc2)C1=O)Nc1ccc(O)cc1C(=O)O	18.6*	-3.2	/	-6.8	2.6	4.7
